Inconclusive results are not listed. Activity calls are given as the source filed them. Calls follow the shape of the dose curve; as a rule, active = well fitted inhibition curve with a large enough effect; inconclusive = small, poorly fitted or top-dose-only effect; inactive = no such curve, though single readings can be large or run the other way.
Each compound was assayed on Zika virus NS2B-NS3 protease (unlinked complex) (assay: Primary screen GU Rhodamine qHTS for Zika virus inhibitors: Unlinked NS2B-NS3 protease assay (AID 1347159; also: nearly all actives have a fitted effect of over 60% in size)). Conditions: Recombinant ZIKV NS2B-NS3 protease, Rhodamine110 substrate fluorescence; series mostly up to 107 µM; activity change, negative = inhibition: at the top concentration.
Summary of the method: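 Noncovalent NS2B hydrophilic domain/NS3 protease complex (25 nM final) in 10 mM Tris-HCl pH 8.0, 0.01% Tween 20, preincubated 15 min with compounds (up to 114 microM), then 1.5 microM Rhodamine110 substrate. Fluorescence change over 15 min fitted to 4-parameter Hill.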
With `CC(C)C(CO)Nc1nc(Nc2ccc(C(=O)O)c(Cl)c2)c2ncn(C(C)C)c2n1` (stereo not given) the “activity change, negative = inhibition” value was -11.7% (inactive).
For `CC(=O)c1ccc2c(c1)C(O)C(C(C)(C)O)O2` (stereo not given), the “activity change, negative = inhibition” value was -14.7% (inactive).
In the case of `CC(=O)OC1C(=O)C2(C)C(O)CC3OCC3(OC(C)=O)C2C(OC(=O)c2ccccc2)C2(O)CC(OC(=O)C(O)C(NC(=O)c3ccccc3)c3ccccc3)C(C)=C1C2(C)C` (stereo not given), the “activity change, negative = inhibition” value is reported as 13% (inactive).
For `CCN1CCN(Cc2ccc(Nc3ncc(F)c(-c4cc(F)c5nc(C)n(C(C)C)c5c4)n3)nc2)CC1`, the “activity change, negative = inhibition” value was -8.06% (inactive).
With `CN(C)CCn1cc(S(=O)(=O)c2cccc(F)c2)c2cccnc21` the “activity change, negative = inhibition” value was 40% (inactive).
`CCC(=O)O[C@H]1C(C)(C)[C@H]([C@@H](O)C(=O)OC)[C@]2(C)C(=O)[C@@]1(O)[C@H]1O[C@]13C1CC(=O)O[C@@H](c4ccoc4)[C@]1(C)CCC32` (stereo not given in full) was tested, and the “activity change, negative = inhibition” value was 14.1% [at 32.5 µM] (inactive).
For `CC(O)(CC(=O)O)CC(=O)OCc1ccc(O[C@@H]2O[C@H](CO)[C@@H](O)[C@H](O)[C@H]2O)cc1` (stereo not given in full), the “activity change, negative = inhibition” value was 17.4% [at 57.1 µM] (inactive).
For `CCC(O)(C(=O)OCc1ccccc1NC(=O)CCC(=O)O)C(C)O` (stereo not given), the “activity change, negative = inhibition” value was 19.6% (inactive).
In the case of `C[C@H](O)[C@H](O)/C=C/c1cccc(O)c1CO`, the “activity change, negative = inhibition” value is reported as 7.66% (inactive).
With `CCN(CC)Cc1ccc(C(=O)N(CCc2ccccc2OC)[C@@H]2CCNC2)cc1` the “activity change, negative = inhibition” value was 16.6% [at 57.1 µM] (inactive).
For `COc1ccc2cc(C(C)C(=O)Oc3ccc(C(N)=S)cc3)ccc2c1` (stereo not given), the “activity change, negative = inhibition” value was -21.4% (inactive).
In the case of `CC/C=C\[C@H](O)[C@H](O)C1=C(C)C(=O)[C@]2(O1)C(=O)N[C@@](OC)(C(=O)c1ccccc1)[C@@H]2O`, the “activity change, negative = inhibition” value is reported as -0.858% [at 57.1 µM] (inactive).
For `C[C@H](C(=O)NC1CCCC1)N(C(=O)Cn1nnc(-c2ccc3c(c2)OCO3)n1)C1CCCCC1`, the “activity change, negative = inhibition” value was 12.8% (inactive).
For `Cc1ccc(C(=O)N(CCCN)C(c2oc3cc(Cl)ccc3c(=O)c2Cc2ccccc2)C(C)C)cc1` (stereo not given), the “activity change, negative = inhibition” value was 194% (inactive).
`C=C(C(=O)O)C1CCC2(C)CCC(O)C(C)(O)C2C1` (stereo not given) was tested, and the “activity change, negative = inhibition” value was 3.36% (inactive).
`CCOc1ccc(NC(=S)N2CCC(C(O)(c3ccccc3)c3ccccc3)CC2)cc1` was tested, and the “activity change, negative = inhibition” value was 19.5% (inactive).
For `COc1ccc(CC2C(=O)NC(C)C(=O)N(C)C3Cc4ccc(cc4)Oc4cc(ccc4OC4OC(CO)C(O)C(O)C4O)CC(C(=O)NC(C)C(=O)NC(C)C(=O)N2C)N(C)C3=O)cc1` (stereo not given), the “activity change, negative = inhibition” value was -8.53% [at 32.5 µM] (inactive).
With `C[S+](CC[C@H](N)C(=O)[O-])C[C@H]1O[C@@H](n2cnc3c(N)ncnc32)[C@H](O)[C@@H]1O` (stereo not given in full) the “activity change, negative = inhibition” value was -13.8% (inactive).
`Cc1ccc(-c2ccc3ncc4c(c3n2)n(C2CCN(C(=O)[C@H](C)O)CC2)c(=O)n4C)cn1` was tested, and the “activity change, negative = inhibition” value was -7.16% (inactive).
With `C[C@@H]1O[C@@H](O[C@H]2[C@H](O)[C@@H](O)[C@H](OC3CCC4(C)C5CCC(C)(C(CO)OC6OC(CO)C(O)C(O)C6O)CC5=CCC4C3(C)C)O[C@@H]2CO)[C@H](O)[C@H](O)[C@H]1O` (stereo not given in full) the “activity change, negative = inhibition” value was 14.3% [at 32.5 µM] (inactive).
`CC[C@H](NC(=O)[C@H](CS(=O)(=O)CC1CC1)N[C@@H](c1ccc(F)cc1)C(F)(F)F)C(=O)C(=O)NC1CC1` was tested, and the “activity change, negative = inhibition” value was 0% (inactive).
In the case of `CC(C)(O)CC(CO)NC(=O)CC(O)CC(=O)Cc1ccccc1` (stereo not given), the “activity change, negative = inhibition” value is reported as -1.95% (inactive).
With `COc1nc2sc(C(=O)NC3CC3)c(N)c2c(C)c1Cl` the “activity change, negative = inhibition” value was 14.1% (inactive).
In the case of `C/C=C(\C)C(=O)O[C@H]1[C@@H](O[C@]2(COC(=O)CC(C)C)O[C@H](COC(=O)C(C)CC)[C@@H](OC(C)=O)[C@@H]2O)O[C@H](COC(C)=O)[C@@H](O)[C@@H]1O` (stereo not given in full), the “activity change, negative = inhibition” value is reported as -1.65% [at 32.5 µM] (inactive).
`CN(CCc1ccc(Nc2ncc(-c3cccnc3)s2)cc1)Cc1ccccc1` was tested, and the “activity change, negative = inhibition” value was 36.6% (inactive).
For `O=C1CCC(c2ccccc2)(C2CCN(Cc3ccc(I)cc3)CC2)C(=O)N1` (stereo not given), the “activity change, negative = inhibition” value was -23.2% (inactive).
`CO[C@H]1C[C@@H]2CC[C@@H](C)[C@@](O)(O2)C(=O)C(=O)N2CCCC[C@H]2C(=O)O[C@H]([C@H](C)C[C@@H]2CC[C@H](n3cnnn3)[C@H](OC)C2)CC(=O)[C@H](C)/C=C(\C)[C@@H](O)[C@@H](OC)C(=O)[C@H](C)C[C@H](C)/C=C/C=C/C=C/1C` was tested, and the “activity change, negative = inhibition” value was 0% [at 57.1 µM] (inactive).
In the case of `CCC(C)C(=O)OC1CC(C)C=C2C=CC(C)C(CCC(O)CC(O)CC(=O)O)C21` (stereo not given), the “activity change, negative = inhibition” value is reported as -10.7% [at 57.1 µM] (inactive).
`CC1=C(CCC(C)CC(=O)O)[C@@]2(C)CCCC(C)(C)C2CC1=O` (stereo not given in full) was tested, and the “activity change, negative = inhibition” value was -10% (inactive).
With `CC1(C)CC[C@]2(C(=O)O)[C@H](O)C[C@]3(C)C(=CCC4[C@@]5(C)CC[C@H](O[C@@H]6O[C@H](CO[C@@H]7OC[C@H](O)[C@H](O)[C@H]7O[C@@H]7OC[C@@H](O)[C@H](O)[C@H]7O)[C@@H](O)[C@H](O)[C@H]6O[C@@H]6O[C@H](CO)[C@@H](O)[C@H](O)[C@H]6O)C(C)(C)C5CC[C@]43C)[C@@H]2C1` (stereo not given in full) the “activity change, negative = inhibition” value was 50.3% [at 32.5 µM] (inactive).
With `C=C1C(=O)O[C@@H]2C[C@H](C)[C@@]3(O)C=C(C(C)=O)[C@]4(CC3C[C@H]12)C(=O)O[C@H]1C[C@@H](C)C(CCC(C)=O)=CC[C@H]14` (stereo not given in full) the “activity change, negative = inhibition” value was -4.63% [at 57.1 µM] (inactive).
With `O=C1CCC=CC1(O)C(=O)OCc1ccccc1O[C@@H]1O[C@H](CO)[C@@H](O)[C@H](O)[C@H]1O` (stereo not given in full) the “activity change, negative = inhibition” value was -18.8% [at 57.1 µM] (inactive).
In the case of `CC(C)=CC/C=C(\C)[C@H]1CC[C@]2(C)[C@@H]1[C@H](O)C[C@@H]1[C@@]3(C)CC[C@H](O)C(C)(C)[C@@H]3[C@@H](O[C@@H]3O[C@H](CO)[C@@H](O)[C@H](O)[C@H]3O)C[C@]12C`, the “activity change, negative = inhibition” value is reported as 0% (inactive).
`CCNC(=O)Nc1ccc(-c2nc3c(c(N4CCOC[C@@H]4C)n2)CCN(c2ncccn2)C3)cc1` was tested, and the “activity change, negative = inhibition” value was -16.8% (inactive).
With `C[C@@H]1O[C@@H](O[C@@H]2[C@@H](O)[C@@H](O[C@]3(CO)O[C@H](CO)[C@@H](O)[C@@H]3OC(=O)/C=C/c3ccc(O)cc3)O[C@H](CO)[C@H]2OC(=O)/C=C/c2ccc(O)cc2)[C@H](O)[C@H](O)[C@H]1O[C@@H]1O[C@@H](C)[C@H](O[C@@H]2OC[C@](O)(CO)[C@H]2O)[C@@H](O)[C@H]1O` the “activity change, negative = inhibition” value was 6.24% [at 32.5 µM] (inactive).
In the case of `CO[C@H]1/C=C/[C@@](C)(O)/C=C/C(=O)O[C@H](C)[C@@H](C)CC/C=C/1C`, the “activity change, negative = inhibition” value is reported as 0.58% (inactive).
For `CC1C(=O)CC2C3CCC(C(=O)O)C12CC3(C)CO` (stereo not given), the “activity change, negative = inhibition” value was -15.9% (inactive).
With `C[C@H]1C(=O)N2c3ccccc3[C@@]3(O)C[C@@H]4C(=O)N[C@](C)(c5nc6ccccc6c(=O)n54)N1[C@@H]23` the “activity change, negative = inhibition” value was -0.36% [at 57.1 µM] (inactive).
For `CCn1c(=O)c(-c2ccn[nH]2)cc2c(C)nc(N)nc21`, the “activity change, negative = inhibition” value was 11.1% (inactive).
With `Cc1cc(C)nc(NS(=O)(=O)c2ccc(NC(=S)NC(=O)COc3ccc(Br)cc3Cl)cc2)n1` the Potency was 7.08 µM (active).

— PubChem BioAssay (NCATS)
% is scaled to controls: 0 for no effect and ±100 for the full control effect; potency is read from the fitted curve at half-maximal effect.
